Data as given in PubChem BioAssay AID1159580 (chemical genetic matrix, 2015).
The whole screen tested about 5,500 compounds, of which about 2,000 (36%) were called active. Roughly 18% stayed inconclusive and do not appear here. Rule as the data show it: active = normalized growth mostly below about 0.91 (no sharp cut-off); inconclusive = no clear call, values can overlap the other calls; inactive = mostly above about 0.92. The list shows a part of the results.

Assay: chemical genetic growth profiling, strain panel (AID 1159580);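 also: tested at 20 µM; growth read once vehicle control cultures reached saturation at 30 °C; 1 = growth at the plate median or of vehicle wells; lower values mean less growth of the strain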
Details: S. cerevisiae deletion strains, growth OD

Measured: normalized growth

C[C@]12CCc3occc3C1CC[C@@]13C[C@@H](CCC12)[C@@](O)(CO)C3 (stereo partly drawn)
inactive: locus YHR030C, strain SLT2, hits give low values 0.934 | locus YHR079C, strain IRE1, hits give low values 0.961 | locus YJL095W, strain BCK1, hits give low values 0.948 | locus YJR066W, strain TOR1, hits give low values 0.909 | locus YLR113W, strain HOG1, hits give low values 0.873 | locus YNL183C, strain NPR1, hits give low values 0.91 | locus YOR231W, strain MKK1, hits give low values 0.911 | locus YPL256C, strain CLN2, hits give low values 0.924
